Each structure is given as a SMILES string. Among all 130,000 compounds or so, about 1,900 (1.5%) were called active. Another 5% or so got no clear call; they are omitted. Many of the other results were omitted from the sample, so actives are more common in it than they were. Values without a mark were called inactive. Calls follow the shape of the dose curve; as a rule, active = well fitted cell-killing curve with a large enough effect; inconclusive = small, poorly fitted or top-dose-only effect; inactive = no such curve, though single readings can be large or run the other way.
% is scaled to controls: 0 for no effect and ±100 for the full control effect; potency is read from the fitted curve at half-maximal effect.

A short description of the test: qHTS Screen for Compounds that Selectively Target Cancer Cells with p53 Mutations: Cytotoxicity of p53ts Cells at the Nonpermissive Temperature. Also: nearly all actives have a fitted effect of over 55% in size. As to conditions: H1299-p53A138V viability at 39C, ATP luminescence, 24 h; series mostly up to 46.1 µM; activity change, negative = cell killing: at the top concentration.
`CCOC(=O)c1c(C)oc2nc(C)nc(Nc3ccc(CC)cc3)c12`: the “activity change, negative = cell killing” value is 12.3%.

In the case of `COc1ccc(-c2noc(CSc3nnc(-c4ccccc4)n3-c3ccc(F)cc3)n2)c(OC)c1`, the “activity change, negative = cell killing” value was -12.5%.

In the case of `COc1ccc(OCC(=O)Nc2cccc(C(=O)OCc3cc(=O)n4nc(C)sc4n3)c2)cc1`, the “activity change, negative = cell killing” value is -9.88%.

In the case of `CN(C)CCCn1c(-c2ccc(Cl)cc2)csc1=Nc1ccccc1`, the “activity change, negative = cell killing” value was -9.09%.

Turning to `Cc1cccc(N2CCN(C(=O)c3ccc4c(c3)CCN4S(=O)(=O)c3ccccc3)CC2)c1C`, the “activity change, negative = cell killing” value is -24.6%.

With `CN(C)c1ccc(-c2nc(NCCN3CCOCC3)c3ccccc3n2)cc1`, the Potency was 12.6 µM (active).

On to `O=C(CCOc1ccccc1)N(Cc1cccnc1)c1nc2ccc(Cl)cc2s1`, for which the “activity change, negative = cell killing” value was 2.01%.

Regarding `CCN(C(=O)Cn1c(=O)nc(-c2ccccc2)c2cc(Cl)ccc21)c1cccc(C)c1`, the Potency was 15.8 µM (active).

With `CCOc1ccc(NC(=O)c2ncoc2-c2ccco2)cc1`, the Potency is 7.94 µM (active).

Consider `Cn1c(=NC(=O)CSCC(=O)N2CCOCC2)sc2ccccc21`, for which the “activity change, negative = cell killing” value was -8.08%.

Take `CCOC(=O)Cc1ccc(NC(=O)Nc2c[nH]c(=O)[nH]c2=O)cc1`: the “activity change, negative = cell killing” value was -11.2%.

With `O=C(Nc1cccnc1)c1ccc2c(c1)OCO2`, the “activity change, negative = cell killing” value is -11.1%.

On to `CCOC(=O)C1CCN(c2csc3ccc(C)cc3c2=O)CC1`, for which the “activity change, negative = cell killing” value was -18.6%.

As for `COc1ccc(CNC(=O)c2ccc3c(O)c(S(=O)(=O)c4ccccc4)c(=O)[nH]c3c2)cc1`, the “activity change, negative = cell killing” value was -10.2%.

Turning to `CCOc1ccc(N(Cc2ccccc2)C(=O)c2nc(S(C)(=O)=O)ncc2Cl)cc1`, the Potency was 3.98 µM (active).

For `O=C(c1cccc(Cl)c1)N1CCN(CCc2ccncc2)CC1`, the “activity change, negative = cell killing” value is 0.144%.

As to `CC(=O)Nc1ccc(S(=O)(=O)N2CCN(C(=O)c3ccccc3F)CC2)cc1`, the “activity change, negative = cell killing” value was 3.21%.

Turning to `Cc1sc(C2C(C#N)=C(N)N(c3cccc(Cl)c3)C3=C2C(=O)CCC3)cc1CN1CCOCC1` (stereo unspecified), the “activity change, negative = cell killing” value is 7.17%.

Consider `Cc1ccccc1-c1nc(CS(=O)(=O)CC(=O)Nc2cc(Cl)cc(Cl)c2)c(C)o1`, for which the Potency is 20 µM (active).

Turning to `O=C(CN1C(=O)c2ccccc2S1(=O)=O)N1CCc2ccccc21`, the Potency was 2 µM (active).

On to `COc1ccc(-n2cnc3cc(C(=O)NC4CCCC4)ccc32)cc1`, for which the “activity change, negative = cell killing” value is 14%.

Take `Cc1ccc(C)c(N2CCN(c3ccc4cc(S(=O)(=O)N5CCC(C)CC5)ccc4n3)CC2)c1`: the “activity change, negative = cell killing” value was -15.3%.

Regarding `Cc1ccc(NC(=O)c2ccc3[nH]c(C)cc(=O)c3c2)c(C)c1`, the “activity change, negative = cell killing” value is 10.7%.

In the case of `Cc1ccc(NC(=O)Cn2c(=O)n(-c3ccccc3)c(=O)c3c4c(sc32)CCCC4)cc1`, the Potency is 12.6 µM (active).

For `CCC1(C)CC(=O)c2c(ccc3oc(C(=O)Nc4ccc(C(C)=O)cc4)c(C)c23)O1` (stereo unspecified), the “activity change, negative = cell killing” value was -27.1%.

Take `Cc1ccc2c(=O)c(C(=O)c3cccc(Cl)c3)cn(CC(=O)NCc3ccccc3)c2n1`: the “activity change, negative = cell killing” value was 23.8%.

Consider `Cc1cccc(-n2ncc3c(N4CCc5ccccc54)ncnc32)c1`, for which the “activity change, negative = cell killing” value was -5.45%.

Turning to `CCS(=O)(=O)N1CCc2cc(C(=O)NCc3ccc(C)cc3)ccc21`, the “activity change, negative = cell killing” value is -3.8%.

With `Cc1ccc(F)cc1NC(=O)c1cccc(N(C)C)c1`, the “activity change, negative = cell killing” value was -15.6%.

Consider `Cc1cccc(N2CCN(S(=O)(=O)c3ccc4[nH]c5c(c4c3)CCCCC5)CC2)c1C`, for which the “activity change, negative = cell killing” value is 7.92%.

Turning to `O=C(c1ccc2c(c1)N(Cc1ccccc1)C(=O)c1ccccc1S2(=O)=O)N1CCCC1`, the “activity change, negative = cell killing” value was -14.6%.

For `CCOc1ccc(-n2c(C)nc3c(cnn3-c3ccc(C)cc3)c2=O)cc1`, the “activity change, negative = cell killing” value was 6.42%.

In the case of `O=C(CSc1nnc(-c2ccccc2F)o1)Nc1cccc(C(F)(F)F)c1`, the “activity change, negative = cell killing” value is 8.67%.

Consider `CN(C(=O)c1ccc2c(c1)N(Cc1cccc(Cl)c1)C(=O)c1ccccc1S2=O)C1CCCCC1` (stereo unspecified), for which the “activity change, negative = cell killing” value is 15.2%.

On to `CCOc1ccc(CCNC(=O)c2ccc3c(c2)sc2nc(-c4ccc(F)cc4)cn23)cc1OCC`, for which the “activity change, negative = cell killing” value was -30%.

Take `Cc1oc(C)c2c(=O)cc(-c3ccc4c(c3)OCO4)cc(OC(=O)c3ccc(Cl)cc3)c12`: the “activity change, negative = cell killing” value is -0.429%.

For the compound `Cn1c(=O)c2sccc2n2c(CCC(=O)NCc3ccccc3Cl)nnc12`, the “activity change, negative = cell killing” value was -15.6%.

On to `O=C(Cn1c(=O)nc(-c2ccccc2)c2cc(Cl)ccc21)NCc1ccc(Cl)cc1`, for which the Potency is 10 µM (active).

As to `Cc1c(C(=O)NCc2ccccc2Br)oc2ccc3c(c12)C(=O)CC(C)(C)O3`, the Potency is 15.8 µM (active).

With `COc1ccc2nc(Nc3nc4cc5c(cc4s3)OCCO5)sc2c1`, the “activity change, negative = cell killing” value was -17.6%.

As to `CCC(C)c1ccc2oc(-c3ccc(NC(=O)c4cc5ccccc5o4)cc3)nc2c1` (stereo unspecified), the “activity change, negative = cell killing” value was 12.3%.

As for `CC(=O)N1CCc2cc(Br)cc(S(=O)(=O)CCC(=O)NCCc3ccc(Cl)cc3)c21`, the “activity change, negative = cell killing” value is -2.18%.

In the case of `CCOc1ccc(NC(=O)CN(Cc2ccccc2)S(=O)(=O)c2ccc(Cl)cc2)cc1`, the “activity change, negative = cell killing” value is -8.08%.

`CCCCN(CC)CCCNC(=O)Cn1ncc2c([nH]c3ccc(C)cc32)c1=O`: the “activity change, negative = cell killing” value is -6.44%.

Regarding `Cc1ccc(N(CC(=O)NCc2ccc(Cl)cc2)S(=O)(=O)N(C)C)cc1`, the “activity change, negative = cell killing” value is -7.17%.

Turning to `COc1cccc(CNC(=O)CSc2c3c(nc4cc(Cl)ccc24)CCCC3)c1`, the “activity change, negative = cell killing” value is 24.3%.

As to `c1ccc(-c2nc(NCc3ccco3)c3ccccc3n2)cc1`, the “activity change, negative = cell killing” value is -12.3%.

For `COc1ccccc1-c1cc(C(F)(F)F)nc(S(=O)(=O)CCCC(=O)Nc2ccc(F)cc2F)n1`, the “activity change, negative = cell killing” value was -100%.

Turning to `CCN(CCCNC(=O)c1ccc(Sc2ccc(C)cc2)c(NC(C)=O)c1)c1cccc(C)c1`, the “activity change, negative = cell killing” value is -24.9%.

Take `CCOc1cccc(NC(=O)CSc2ncc(-c3ccc(Cl)cc3)[nH]2)c1`: the Potency is 20 µM (active).

On to `CC(C)c1ccc(C2CC(=O)N3CN(C4CCCCC4)CSC3=C2C#N)cc1` (stereo unspecified), for which the “activity change, negative = cell killing” value is 6.4%.

The values above are taken from PubChem BioAssay AID902 (National Center for Advancing Translational Sciences (NCATS), 2007).
